Where “and” joins values, the source holds several entries; their conditions need not be identical. Equal entries are not always repeated. Inconclusive results are not listed. Some compounds were tested as several samples or in several runs, with calls that do not always agree. Calls of active or inactive are those of the source. The calls were made as follows, unless noted: active = hit-call score of the fitted dose curve at least 0.9, where 1 is the maximum; inconclusive = response in the unintended direction; inactive = score below 0.9.

Assay [1] concerns the target Cellular tumor antigen p53 (Homo sapiens) (UniProt P04637). Kind of assay: TOX21_p53_BLA_p2_ratio: Tox21 HCT-116 p53 Agonism Beta-lactamase Assay, Ratio, Phase 2 (AID 2283592). The procedure, abridged:
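Plated HCT116 p53-bla cells (4000/well) received compound after 5 h, then 16 h at 37C/5% CO2. CCF4-AM added, 2 h RT. Ratio of 460 to 530 nm emission taken as the p53 reporter signal.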

For assay [2] the target is unchanged. Kind of assay: TOX21_p53_BLA_p3_ratio: Tox21 HCT-116 p53 Agonism Beta-lactamase Assay, Ratio, Phase 3 (AID 2283596). The procedure, abridged: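 Cells were seeded at 4000/well, rested 5 h at 37C, then dosed with DMSO compound solutions (217-fold dilution) for 16 h. CCF4-AM substrate was loaded for 2 h at room temperature, and the 460/530 nm emission ratio was fitted for gain of signal versus DMSO.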

Assay [3] can be described thus: TOX21_p53_BLA_p4_viability: Viability Assessment in the Tox21 HCT-116 p53 Agonism Beta-lactamase Assay, Phase 4 (AID 2283597).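 Also: hits lower the luminescence signal meaning cytotoxicity.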 In short, it runs like this: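 Readout: ATP luminescence (CellTiter-Glo), measured 30 min after reagent addition at RT. The reagent followed a 2 h CCF4-AM incubation, and the cells had been exposed to compound for 16 h at 37C.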
Assay [4] in a line: TOX21_p53_BLA_p5_viability: Viability Assessment in the Tox21 HCT-116 p53 Agonism Beta-lactamase Assay, Phase 5 (AID 2283600). In short, it runs like this:
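Workflow: seed 4000 cells per well, wait 5 h, add compounds (DMSO, 217-fold dilution), incubate 16 h, load CCF4-AM 2 h, add CellTiter-Glo, read luminescence after 30 min.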

Assay [5] has as its target Cellular tumor antigen p53 (Homo sapiens) (UniProt P04637). Kind of assay: TOX21_p53_BLA_p4_ratio: Tox21 HCT-116 p53 Agonism Beta-lactamase Assay, Ratio, Phase 4 (AID 2283601). In short, it runs like this:
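HCT116 cells carrying an inducible beta-lactamase reporter were plated at 4000 cells/well, rested 5 h, then exposed to compounds in DMSO (217-fold dilution) for 16 h at 37C. CCF4-AM substrate was loaded 2 h at room temperature; 460/530 nm emission ratio scored gain-of-signal versus DMSO.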

A short description of assay [6]: TOX21_p53_BLA_p3_viability: Viability Assessment in the Tox21 HCT-116 p53 Agonism Beta-lactamase Assay, Phase 3 (AID 2283593).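 Also: cells exposed to compound for 16 h before reading.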 The procedure, abridged:
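HCT-116 cells (4000/well) rested 5 h at 37C, then got DMSO compounds by pin tool (217-fold dilution) for 16 h at 37C, 5% CO2. After the bla read, CellTiter-Glo was added and luminescence read at 30 min, room temperature.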

The target of assay [7] is Cellular tumor antigen p53 (Homo sapiens) (UniProt P04637). Kind of assay: TOX21_p53_BLA_p5_ratio: Tox21 HCT-116 p53 Agonism Beta-lactamase Assay, Ratio, Phase 5 (AID 2283599). In short, it runs like this: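 HCT-116 cells carrying a p53-inducible beta-lactamase reporter were seeded at 4000 cells/well and dosed after 5 h with compound in DMSO (217-fold dilution). After 16 h at 37C, CCF4-AM substrate was added for 2 h, and the 460/530 nm emission ratio was scored as gain-of-signal versus DMSO.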

The target in assay [8] is PGR (gene 5241) (UniProt P06401). Kind of assay: TOX21_PR_BLA_Followup_Agonist_ratio: Tox21 HEK293 Progesterone Receptor (PR) Agonism Beta-lactamase Follow-Up Assay, Ratio (AID 2283933). The procedure, abridged:
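Cells were seeded and held 6 hr before compound addition, exposed for 16 hr at 37C, then given FRET substrate for 2 hr at room temperature. Agonism was scored from the blue/green substrate cleavage ratio against DMSO controls.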

The target is the same in assay [9]. Kind of assay: TOX21_PR_BLA_Followup_Antagonist_ratio: Tox21 HEK293 Progesterone Receptor (PR) Antagonism Beta-lactamase Follow-Up Assay, Ratio (AID 2283934).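 Also: PR-UAS-bla HEK293T cells stimulated with 1 nM R5020 agonist for 16 hr.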 In short, it runs like this:
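Cells are plated, rested 6 hr, then dosed with test compound in DMSO and challenged with 1 nM promegestone. After 16 hr incubation, substrate loading for 2 h at room temperature precedes fluorescence reading; viability is measured in the same wells.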

Assay [10] is described as follows: TOX21_PR_BLA_Followup_Agonist_viability: Viability Assessment in the Tox21 HEK293 Progesterone Receptor (PR) Agonism Beta-lactamase Follow-Up Assay (AID 2283935).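 Also: signal loss means lower viability so actives are cytotoxic.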 In short, it runs like this:
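Cells were plated in medium with 2% charcoal-stripped FBS and rested 6 hr. Compounds in DMSO were then added for 16 hr at 37C, followed by the FRET substrate step and CellTiter-Glo luminescence after 30 min.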

Assay [11] has as its target PGR (gene 5241) (UniProt P06401). Kind of assay: TOX21_PR_LUC_Followup_Agonist: Tox21 HEK293 Progesterone Receptor (PR) Agonism Luciferase Follow-Up Assay (AID 2283937; active = hit-call score of the fitted dose curve at least 0.9, where 1 is the maximum; inactive = score below 0.9). In short, it runs like this:
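Seed HEK293-PR-A-luc cells, wait 5 h, add compounds in DMSO, incubate 16 h at 37C, add ONE-Glo, read luminescence after 30 min. Activity is increase over DMSO controls; run with a viability counter-screen.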

A short description of assay [12]: TOX21_PR_LUC_Followup_Agonist_viability: Viability Assessment in the Tox21 HEK293 Progesterone Receptor (PR) Agonism Luciferase Follow-Up Assay (AID 2283941).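 Also: loss of signal means cytotoxicity so actives lower viability.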 In short, it runs like this:
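Multiplexed viability endpoint of the PR agonist luciferase follow-up: HEK293-PR-A-luc cells treated 16 h at 37C, with viability scored as decrease in CellTiter-Glo ATP signal.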

Assay [13] addresses Thyroid hormone receptor alpha (Rattus norvegicus) + Thyroid hormone receptor beta (Rattus norvegicus) (UniProt P18113+P63059). Kind of assay: TOX21_TR_LUC_GH3_Antagonist_Followup: Tox21 GH3 Thyroid Hormone Receptor Antagonism Luciferase Follow-Up Assay (AID 2283942). In short, it runs like this:
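In a GH3 luciferase reporter line, test chemicals spanning 92 uM to 5nM final are co-incubated 24 h with 1.0 nM T3. Activity is expressed as relative luminescence units and analysed relative to DMSO.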

Another assay addresses THRA (gene 7067) (UniProt P10827). Kind of assay: TOX21_TRA_COA_Antagonist_Followup_ratio: Tox21 Thyroid Hormone Receptor alpha Antagonism through Coactivator Recruitment Follow-Up Assay, Ratio (AID 2283953). In short, it runs like this:
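GST-TRα LBD 2.5 nM, BSA 0.10%, + cpd; then FITC-SRC-2 peptide 200 nM + Tb-anti-GST Ab 2 nM. TR-FRET ratio 520/495 nm. Norm: DMSO = 0%, T3 = 100%.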

The next assay addresses THRB (gene 7068) (UniProt P10828). Kind of assay: TOX21_TRB_BLA_Antagonist_Followup_ratio: Tox21 Thyroid Hormone Receptor beta Antagonism Beta-lactamase (BLA) Follow-Up Assay, Ratio (AID 2283958). In short, it runs like this:
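Cells were plated and allowed to attach for 5 h, then dosed with compounds in DMSO at 11 concentrations for 18 h at 37C. Beta-lactamase reporter activity was measured via CCF4-AM FRET as the 460:530 nm ratio.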

For assay [14], the target named is Retinoic acid receptor RXR-alpha (Homo sapiens) (UniProt P19793). Kind of assay: TOX21_TR_RXR_BLA_Antagonist_Followup_ratio: Tox21 Thyroid Hormone Receptor beta Retinoid X Receptor alpha (RXRa) Antagonism Beta-lactamase (BLA) Follow-Up Assay, Ratio (AID 2283972). The procedure, abridged:
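HEK293T RXRa-bla, 2% charcoal-stripped FBS medium, 16 h compound exposure at 37C, qHTS 11 conc x3. CCF4 FRET ratio ch2/ch1 (460:530), DMSO = baseline, loss-of-signal fit.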

Assay [15] can be described thus: TOX21_TR_RXR_BLA_Antagonist_Followup_viability: Viability Assessment in the Tox21 Thyroid Hormone Receptor beta Retinoid X Receptor alpha (RXRa) Antagonism Beta-lactamase (BLA) Follow-Up Assay (AID 2283979). In short, it runs like this:
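RXRa-UAS-bla HEK293T cells seeded 2,500/well in phenol red-free DMEM with 2% charcoal-stripped FBS, attached 5 h, then exposed to compounds at 11 concentrations in triplicate for 16 h at 37C/5% CO2. Viability read by CellTiter-Glo ATP luminescence; bidirectional fit versus DMSO.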

Sequence of Cellular tumor antigen p53 (Homo sapiens) (P04637 whole entry, looked up): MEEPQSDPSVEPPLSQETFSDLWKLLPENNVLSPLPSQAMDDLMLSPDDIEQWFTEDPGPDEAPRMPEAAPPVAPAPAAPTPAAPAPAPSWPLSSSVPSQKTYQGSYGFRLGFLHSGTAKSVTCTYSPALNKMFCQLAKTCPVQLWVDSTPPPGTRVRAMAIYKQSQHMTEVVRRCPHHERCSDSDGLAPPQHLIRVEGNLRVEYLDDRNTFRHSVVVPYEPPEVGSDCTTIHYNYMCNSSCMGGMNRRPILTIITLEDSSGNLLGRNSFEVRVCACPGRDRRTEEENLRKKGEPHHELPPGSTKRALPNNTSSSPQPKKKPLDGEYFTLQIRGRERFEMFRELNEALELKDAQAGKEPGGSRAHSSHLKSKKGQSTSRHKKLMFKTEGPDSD
Sequence of PGR (gene 5241) (P06401 whole entry, looked up): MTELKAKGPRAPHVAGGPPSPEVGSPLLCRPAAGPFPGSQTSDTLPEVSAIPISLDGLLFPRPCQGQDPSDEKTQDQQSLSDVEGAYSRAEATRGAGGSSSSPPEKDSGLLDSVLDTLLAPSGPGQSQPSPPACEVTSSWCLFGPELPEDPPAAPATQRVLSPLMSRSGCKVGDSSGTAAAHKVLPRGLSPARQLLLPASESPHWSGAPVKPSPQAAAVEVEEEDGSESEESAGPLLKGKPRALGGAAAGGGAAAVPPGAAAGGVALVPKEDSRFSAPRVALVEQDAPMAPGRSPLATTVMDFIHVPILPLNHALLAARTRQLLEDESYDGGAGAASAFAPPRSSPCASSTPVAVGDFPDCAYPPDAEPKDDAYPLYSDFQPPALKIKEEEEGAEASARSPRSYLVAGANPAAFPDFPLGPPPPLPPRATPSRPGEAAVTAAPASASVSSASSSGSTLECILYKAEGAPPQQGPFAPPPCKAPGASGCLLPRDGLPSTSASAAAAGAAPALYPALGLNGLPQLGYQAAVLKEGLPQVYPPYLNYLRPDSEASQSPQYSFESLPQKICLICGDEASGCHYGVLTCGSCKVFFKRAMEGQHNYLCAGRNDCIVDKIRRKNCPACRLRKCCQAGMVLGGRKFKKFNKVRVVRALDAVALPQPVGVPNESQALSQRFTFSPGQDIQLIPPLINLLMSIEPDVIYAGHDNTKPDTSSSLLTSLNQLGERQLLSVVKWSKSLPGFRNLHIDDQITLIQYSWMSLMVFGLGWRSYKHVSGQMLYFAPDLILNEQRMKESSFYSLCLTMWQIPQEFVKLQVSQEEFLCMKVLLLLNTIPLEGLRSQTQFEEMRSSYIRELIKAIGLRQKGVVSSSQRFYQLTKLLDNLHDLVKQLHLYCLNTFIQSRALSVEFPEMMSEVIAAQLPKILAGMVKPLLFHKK
Sequence of Retinoic acid receptor RXR-alpha (Homo sapiens) (P19793 whole entry, looked up): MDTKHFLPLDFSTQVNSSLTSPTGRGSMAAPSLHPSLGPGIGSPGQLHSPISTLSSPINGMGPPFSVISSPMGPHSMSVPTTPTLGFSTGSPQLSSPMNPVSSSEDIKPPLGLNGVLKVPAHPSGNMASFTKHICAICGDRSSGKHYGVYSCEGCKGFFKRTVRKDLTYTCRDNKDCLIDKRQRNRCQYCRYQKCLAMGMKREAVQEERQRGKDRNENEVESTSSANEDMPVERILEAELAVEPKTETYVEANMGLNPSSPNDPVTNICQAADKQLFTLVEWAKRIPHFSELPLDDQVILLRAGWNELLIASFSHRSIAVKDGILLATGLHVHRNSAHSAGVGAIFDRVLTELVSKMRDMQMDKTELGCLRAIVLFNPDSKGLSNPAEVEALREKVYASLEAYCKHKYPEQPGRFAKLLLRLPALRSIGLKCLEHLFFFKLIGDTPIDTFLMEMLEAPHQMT
Sequence of THRA (gene 7067) (P10827 whole entry, looked up, the tested form may be a part): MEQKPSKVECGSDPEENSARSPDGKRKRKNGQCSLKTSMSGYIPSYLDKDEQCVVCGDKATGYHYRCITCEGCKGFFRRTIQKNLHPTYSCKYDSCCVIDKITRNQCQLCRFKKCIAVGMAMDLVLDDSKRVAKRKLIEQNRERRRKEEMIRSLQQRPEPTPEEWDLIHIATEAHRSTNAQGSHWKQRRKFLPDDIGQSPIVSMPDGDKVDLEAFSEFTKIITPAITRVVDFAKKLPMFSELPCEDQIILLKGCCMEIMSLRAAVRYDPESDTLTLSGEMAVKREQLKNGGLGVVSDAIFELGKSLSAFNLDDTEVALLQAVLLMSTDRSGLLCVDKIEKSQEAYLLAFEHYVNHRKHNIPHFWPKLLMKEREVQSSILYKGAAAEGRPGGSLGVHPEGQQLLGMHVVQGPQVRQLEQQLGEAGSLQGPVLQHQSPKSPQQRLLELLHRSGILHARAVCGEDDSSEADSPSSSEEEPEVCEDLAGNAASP
Sequence of THRB (gene 7068) (P10828 whole entry, looked up): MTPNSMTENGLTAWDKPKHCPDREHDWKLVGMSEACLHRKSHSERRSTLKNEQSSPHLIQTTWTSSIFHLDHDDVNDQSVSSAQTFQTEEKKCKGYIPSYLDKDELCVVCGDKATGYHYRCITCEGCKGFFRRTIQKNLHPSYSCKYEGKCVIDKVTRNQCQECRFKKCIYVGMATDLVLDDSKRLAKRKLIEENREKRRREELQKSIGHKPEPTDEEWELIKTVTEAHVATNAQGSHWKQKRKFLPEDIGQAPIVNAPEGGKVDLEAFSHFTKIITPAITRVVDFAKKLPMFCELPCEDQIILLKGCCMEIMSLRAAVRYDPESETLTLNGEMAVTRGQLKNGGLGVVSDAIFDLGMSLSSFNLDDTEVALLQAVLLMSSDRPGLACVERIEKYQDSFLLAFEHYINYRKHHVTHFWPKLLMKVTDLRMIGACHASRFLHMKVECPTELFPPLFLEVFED

In the case of `O=C[C@H](O)[C@@H](O)[C@H](O)[C@H](O)CO`, the outcome in assay [1], in assay [2], in [3], in [4] and in assay [5] was inactive.
Regarding `CC(C)=O`, the outcome in assay [6], in [2], in assay [7], in assay [4] and in [5] was inactive.
Turning to `CC(=O)N[C@@H](CCC(N)=O)C(=O)O`, the call in assay [6], in [3], in assay [7] and in assay [4] was inactive.
As to `C[C@H](O)[C@H](O)[C@H]1CNc2nc(N)[nH]c(=O)c2N1`, the result in assay [1], in [2], in [3], in assay [7], in [4] and in [5] was inactive.
As to `O=[N+]([O-])c1cccc(S(=O)(=O)O)c1`, the compound was called inactive in [6], in [2], in assay [3], in assay [7], in assay [4] and in assay [5].
As to `CC(=O)OCC(=O)[C@@]1(O)CC[C@H]2[C@@H]3CCC4=CC(=O)C=C[C@]4(C)[C@H]3[C@@H](O)C[C@@]21C`, the outcome (in the assay with PGR (gene 5241) [8]; in the assay with PGR (gene 5241) [9]; in assay [10]; in [12]) was inactive. Besides, the AC50 with PGR (gene 5241) [11] is 2.28 µM (active).
In the case of `FC(F)(F)c1ccc(Cl)cc1Cl`, the result in assay [1], in assay [6], in assay [3], in assay [7] and in [5] was inactive.
Consider `C[C@@H]1O[C@@H](OC[C@H]2O[C@@H](Oc3c(-c4ccc(O)c(O)c4)oc4cc(O)cc(O)c4c3=O)[C@H](O)[C@@H](O)[C@@H]2O)[C@H](O)[C@H](O)[C@H]1O`, for which the result in assay [1], in assay [3], in assay [7], in [4] and in [5] was inactive.
For `COc1ccccc1N1CCN(CCCNc2cc(=O)n(C)c(=O)n2C)CC1`, the outcome in assay [1], in [2], in assay [3] and in [4] was inactive.
For `COc1cc([C@@H]2c3cc4c(cc3[C@H](O)[C@H]3COC(=O)[C@H]23)OCO4)cc(OC)c1OC`, the outcome in assay [1], in assay [2], in assay [3], in [7], in [5] and in [13] was inactive. In addition, the outcome (with THRA (gene 7067); in assay [14]; in assay [15]) was inactive. Moreover, the AC50 with THRB (gene 7068) was 0.0273 µM (active).
In the case of `C[C@@H](CN1CC(=O)NC(=O)C1)N1CC(=O)NC(=O)C1`, the result in assay [1], in assay [6], in [3] and in assay [4] was inactive.
Regarding `C=CS(=O)(=O)O`, the result in [1], in assay [7], in [4] and in assay [5] was inactive.
For `NC(=O)c1ncn([C@@H]2O[C@H](CO)[C@@H](O)[C@H]2O)n1`, the AC50 in assay [1] is 32.2 µM (active) and 20.3 µM (active); in [2], 17 µM (active); in [7], 45.7 µM (active); in assay [5], 15.6 µM (active). Further, the result in assay [3] and in assay [7] was inactive.

The values above are taken from PubChem BioAssay (EPA / NIEHS).
